Our source for the inhibition of aggregation, nuclei count and inhibition values is PubChem BioAssay.

The structures appear in SMILES notation. Calls of active or inactive are those of the source.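 How the source made its calls, unless noted: active means visual image review flags a hit and inhibition of aggregation exceeds 20%; inconclusive means visual hit but inhibition at or below 20%; inactive means no hit on visual image review.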

The nature of the first assay: reduction of polyQ htt aggregates in cells – imaging, exon1htt(103Q)mCFP cells, high-content imaging, primary screen (AID 483).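 Further: compound exposure lasted 3 days before fixation.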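 On nuclei count: percent of the per-plate median nuclei count of sample wells.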 Conditions: exon1htt(103Q)mCFP cell line, aggregate imaging, at 2 µM; inhibition of aggregation: stronger effect = higher value; nuclei count: measured here: cell count, toxicity.
For `NS(=O)(=O)c1ccc(NC(=O)CSc2nnc(Cc3cccs3)n2-c2ccccc2)cc1`, the inhibition of aggregation was 7.5% (inactive) and the nuclei count came to 73.5%.

In the case of `O=C(O)CSc1ncn[nH]1`, the inhibition of aggregation was 22.9% (inactive) and the nuclei count was determined as 98.3%.

As for `Cc1ccc2c(C(=O)CN3CCSCC3)c(C)[nH]c2c1`, the inhibition of aggregation is -7.9% (inactive) and the nuclei count turned out to be 106%.

`COc1cccc(CC(=O)Nn2c(C)nc3ccccc3c2=O)c1`: the inhibition of aggregation was -8.2% (inactive) and the nuclei count came to 102%.

`Cc1nnc(SCc2cccc(Oc3ccccc3)c2)n1N`: the nuclei count stood at 108% and the inhibition of aggregation is 2.8% (inactive).

For `CC(CCc1ccccc1)NC(=O)C1CCN(S(=O)(=O)c2cnc[nH]2)CC1` (stereo not given), the nuclei count was determined as 107% and the inhibition of aggregation was -7.9% (inactive).

For the molecule `Cc1ccc(C)n1-c1ccc(-n2cnnn2)cc1`, the nuclei count turned out to be 86.5% and the inhibition of aggregation is -8.3% (inactive).

As for `CC(OC(=O)CNC(=O)C12CC3CC(CC(C3)C1)C2)C(=O)Nc1ccc(N2CCOCC2)cc1` (stereo not given), the inhibition of aggregation is 3.3% (inactive) and the nuclei count turned out to be 110%.

Consider `CC(C)CC(c1nnnn1C(C)(C)C)N1CCN(C2CCCC2)CC1` (stereo not given), for which the inhibition of aggregation was -11.7% (inactive) and the nuclei count turned out to be 98.2%.

For the molecule `CCOC(=O)C1=C(c2ccccc2)N2CCS(=O)(=O)N=C2S1`, the nuclei count came to 105% and the inhibition of aggregation is -5.8% (inactive).

For the molecule `CCOC(=O)Nc1ccc2c(c1)N(C(=O)CCN1CCOCC1)c1ccccc1S2`, the inhibition of aggregation is 32.1% (inactive) and the nuclei count came out at 100%.

Regarding `c1cnc(NCCNc2ncccn2)nc1`, the nuclei count amounted to 132% and the inhibition of aggregation was 11.9% (inactive).

As for `CN(C)C(=O)COc1ccc2cc(-c3ccccc3)c(=O)oc2c1`, the nuclei count amounted to 89.5% and the inhibition of aggregation is 14.5% (inactive).

Regarding `COc1ccc(COC(=O)c2n[nH]c3ccccc23)cc1F`, the nuclei count was determined as 125% and the inhibition of aggregation was -16% (inactive).

As to `Cc1cc(C(=O)COC(=O)CCc2nc3ccccc3s2)c(C)n1C`, the nuclei count was 108% and the inhibition of aggregation is 14.2% (inactive).

For the molecule `Cn1c(=O)cc(SCC(=O)NCc2cccnc2)c2ccccc21`, the inhibition of aggregation was 3.4% (inactive) and the nuclei count was 104%.

As for `CSc1ccc(-c2cc(=O)c3ccccc3o2)cc1`, the inhibition of aggregation was -54.9% (inactive) and the nuclei count is 8.7%.

Consider `Cn1c(C(=O)OC(C(=O)NC2CCCC2)c2cccnc2)cc2sccc21` (stereo not given), for which the inhibition of aggregation is 9.5% (inactive) and the nuclei count was 100%.

Take `C=CCSc1nnc(-c2ccc(Cl)cc2Cl)o1`: the nuclei count worked out at 84.8% and the inhibition of aggregation was 16.3% (inactive).

As to `COCc1nnc(SCC(=O)NC(C)c2ccccc2)n1-c1ccccc1` (stereo not given), the nuclei count stood at 94.3% and the inhibition of aggregation was 5.8% (inactive).

`Cc1nc2ccc(F)cc2cc1C(=O)NCC1CCCO1` (stereo not given): the nuclei count is 96.4% and the inhibition of aggregation is 7.6% (inactive).

In the case of `COc1ccc(OCCOC(=O)c2cccc(-n3cnnn3)c2)cc1`, the nuclei count amounted to 92.8% and the inhibition of aggregation was 8.2% (inactive).

As for `Cc1occc1-c1nnc(SCC(=O)N2CCOCC2)n1Cc1ccco1`, the nuclei count was determined as 82.5% and the inhibition of aggregation was -5.6% (inactive).

Take `COc1ccccc1C(=O)NCC(c1cccnc1)N(C)C` (stereo not given): the nuclei count worked out at 112% and the inhibition of aggregation was -39.1% (inactive).

As to `O=C1NC(=O)C(CC(=O)N(c2ccccc2)C2(C(=O)NC3CCCC3)CCCCC2)N1` (stereo not given), the inhibition of aggregation was 25.6% (inactive) and the nuclei count was determined as 83.3%.

Regarding `CCOC(=O)N1CCN(C(=O)CN(Cc2ccccc2)S(=O)(=O)c2ccc(OC)c(C)c2)CC1`, the inhibition of aggregation was 1.8% (inactive) and the nuclei count came to 106%.

For `O=C(CSc1nc2ccccc2o1)N1CCN(C(=O)c2ccco2)CC1`, the inhibition of aggregation was 9.6% (inactive) and the nuclei count turned out to be 102%.

For `c1cc2c(cc1C1CCCN1)OCCCO2` (stereo not given), the nuclei count came to 116% and the inhibition of aggregation is -16.6% (inactive).

Consider `COCCNC(=O)C(c1ccc(C)o1)N(C(=O)c1snc(C(N)=O)c1N)c1ccc(C)cc1` (stereo not given), for which the nuclei count was 94% and the inhibition of aggregation was 19.7% (inactive).

Regarding `O=C(CN1CCN(Cc2ccccc2)CC1)NCC1COc2ccccc2O1` (stereo not given), the inhibition of aggregation is -7% (inactive) and the nuclei count was 95.7%.

In the case of `Cc1nc2ccccc2nc1OCC(=O)Nc1cc(C(F)(F)F)ccc1N1CCOCC1`, the nuclei count stood at 85.4% and the inhibition of aggregation was 19.2% (inactive).

With `O=C(COc1ccc(F)cc1)Nc1ccc(-n2cnnn2)cc1`, the inhibition of aggregation was 34.2% (inactive) and the nuclei count was 90.5%.

As for `COc1ccc(N2CCN(C(=O)CSc3ccccc3)CC2)cc1`, the inhibition of aggregation was 1.5% (inactive) and the nuclei count came out at 105%.

As to `COC(=O)CCn1nnc(-c2ccc(C)cc2)n1`, the nuclei count was determined as 110% and the inhibition of aggregation was -4.9% (inactive).

Consider `COc1cccc(NC(=O)c2ccccc2NS(C)(=O)=O)c1`, for which the nuclei count stood at 112% and the inhibition of aggregation is -12.9% (inactive).

As for `CN(CC(=O)Nc1cccnc1)S(=O)(=O)c1cc(Cl)ccc1Cl`, the nuclei count turned out to be 101% and the inhibition of aggregation was -7.7% (inactive).

As to `CC12CN3CCN(CC(C3)C1(O)CN1CCCCC1)C2` (stereo not given), the inhibition of aggregation was -16.8% (inactive) and the nuclei count is 111%.

Consider `CC1CC(C)CN(c2nc3c(c(=O)[nH]c(=O)n3C)n2CCCSc2nc3ccccc3s2)C1` (stereo not given), for which the inhibition of aggregation is 33.6% (inactive) and the nuclei count worked out at 97.2%.

Take `O=C(c1cccnc1)N1CCN(C(=O)c2ccccc2F)CC1`: the inhibition of aggregation is -7.4% (inactive) and the nuclei count was 97.7%.

As to `CCOc1nc(NCCC2=CCCCC2)nc(N2CCOCC2)n1`, the inhibition of aggregation is 6.3% (inactive) and the nuclei count came to 84%.

A short description of the next assay: endothelial E-selectin expression blockers – imaging, HUVEC, immunofluorescence, MLSMR starter and 10KST1 sets, primary screen (AID 487;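 active means visually confirmed hit in the image check and inhibition above 20%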;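 on inhibition: signal is fraction of cell area covered by stained E-selectin grains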;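 on nuclei count: 100% = median nuclei count of all wells on the same plate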). Conditions: HUVEC TNFalpha-induced E-selectin immunofluorescence imaging, at 2 µM; inhibition: stronger effect = higher value; nuclei count: measured here: cell number, toxicity.
As to `NS(=O)(=O)c1ccc(NC(=O)CSc2nnc(Cc3cccs3)n2-c2ccccc2)cc1`, the nuclei count is 100% and the inhibition is -24.9% (inactive).

With `O=C(O)CSc1ncn[nH]1`, the inhibition is -28.2% (inactive) and the nuclei count is 112%.

`Cc1ccc2c(C(=O)CN3CCSCC3)c(C)[nH]c2c1`: the nuclei count came to 104% and the inhibition is 2.2% (inactive).

On to `COc1cccc(CC(=O)Nn2c(C)nc3ccccc3c2=O)c1`, for which the nuclei count stood at 115% and the inhibition was -2% (inactive).

For the molecule `Cc1nnc(SCc2cccc(Oc3ccccc3)c2)n1N`, the inhibition is -59.1% (inactive) and the nuclei count turned out to be 105%.

As to `CC(CCc1ccccc1)NC(=O)C1CCN(S(=O)(=O)c2cnc[nH]2)CC1` (stereo not given), the inhibition is 16.4% (inactive) and the nuclei count stood at 110%.

As to `Cc1ccc(C)n1-c1ccc(-n2cnnn2)cc1`, the inhibition was -24.4% (inactive) and the nuclei count worked out at 50.8%.

For the molecule `CC(OC(=O)CNC(=O)C12CC3CC(CC(C3)C1)C2)C(=O)Nc1ccc(N2CCOCC2)cc1` (stereo not given), the nuclei count came to 111% and the inhibition was -47.1% (inactive).

As to `CC(C)CC(c1nnnn1C(C)(C)C)N1CCN(C2CCCC2)CC1` (stereo not given), the inhibition was -5.6% (inactive) and the nuclei count amounted to 109%.

Consider `CCOC(=O)C1=C(c2ccccc2)N2CCS(=O)(=O)N=C2S1`, for which the inhibition was -98.9% (inactive) and the nuclei count came to 108%.

As for `CCOC(=O)Nc1ccc2c(c1)N(C(=O)CCN1CCOCC1)c1ccccc1S2`, the nuclei count was 104% and the inhibition was 3% (inactive).

For the molecule `c1cnc(NCCNc2ncccn2)nc1`, the inhibition was -57.1% (inactive) and the nuclei count is 124%.

Turning to `CN(C)C(=O)COc1ccc2cc(-c3ccccc3)c(=O)oc2c1`, the inhibition was -75.1% (inactive) and the nuclei count was 146%.

Regarding `COc1ccc(COC(=O)c2n[nH]c3ccccc23)cc1F`, the inhibition was -1.8% (inactive) and the nuclei count amounted to 107%.

Turning to `Cc1cc(C(=O)COC(=O)CCc2nc3ccccc3s2)c(C)n1C`, the inhibition is -16% (inactive) and the nuclei count was 96%.

`Cn1c(=O)cc(SCC(=O)NCc2cccnc2)c2ccccc21`: the nuclei count came out at 110% and the inhibition is -48.7% (inactive).

As for `CSc1ccc(-c2cc(=O)c3ccccc3o2)cc1`, the inhibition is -108% (inactive) and the nuclei count was determined as 139%.

In the case of `Cn1c(C(=O)OC(C(=O)NC2CCCC2)c2cccnc2)cc2sccc21` (stereo not given), the inhibition was -76.7% (inactive) and the nuclei count was 102%.

Consider `C=CCSc1nnc(-c2ccc(Cl)cc2Cl)o1`, for which the nuclei count is 88.4% and the inhibition is 14.7% (inactive).

In the case of `COCc1nnc(SCC(=O)NC(C)c2ccccc2)n1-c1ccccc1` (stereo not given), the inhibition is -18.5% (inactive) and the nuclei count stood at 101%.

In the case of `Cc1nc2ccc(F)cc2cc1C(=O)NCC1CCCO1` (stereo not given), the nuclei count came to 115% and the inhibition was -34.7% (inactive).

For `COc1ccc(OCCOC(=O)c2cccc(-n3cnnn3)c2)cc1`, the inhibition is -5.5% (inactive) and the nuclei count amounted to 112%.

As for `Cc1occc1-c1nnc(SCC(=O)N2CCOCC2)n1Cc1ccco1`, the inhibition is -41% (inactive) and the nuclei count came to 107%.

`COc1ccccc1C(=O)NCC(c1cccnc1)N(C)C` (stereo not given): the nuclei count amounted to 122% and the inhibition is 1.4% (inactive).

As to `O=C1NC(=O)C(CC(=O)N(c2ccccc2)C2(C(=O)NC3CCCC3)CCCCC2)N1` (stereo not given), the inhibition was -24.5% (inactive) and the nuclei count is 108%.

On to `CCOC(=O)N1CCN(C(=O)CN(Cc2ccccc2)S(=O)(=O)c2ccc(OC)c(C)c2)CC1`, for which the inhibition was -6.6% (inactive) and the nuclei count amounted to 70.5%.

Take `O=C(CSc1nc2ccccc2o1)N1CCN(C(=O)c2ccco2)CC1`: the nuclei count came to 99.6% and the inhibition is -19.5% (inactive).

For `c1cc2c(cc1C1CCCN1)OCCCO2` (stereo not given), the inhibition was -44% (inactive) and the nuclei count is 116%.

In the case of `COCCNC(=O)C(c1ccc(C)o1)N(C(=O)c1snc(C(N)=O)c1N)c1ccc(C)cc1` (stereo not given), the nuclei count came to 65.5% and the inhibition was 73.6% (inactive).

Consider `O=C(CN1CCN(Cc2ccccc2)CC1)NCC1COc2ccccc2O1` (stereo not given), for which the inhibition is -17.6% (inactive) and the nuclei count is 94.9%.

In the case of `Cc1nc2ccccc2nc1OCC(=O)Nc1cc(C(F)(F)F)ccc1N1CCOCC1`, the inhibition is 80.7% (active) and the nuclei count came to 113%.

`O=C(COc1ccc(F)cc1)Nc1ccc(-n2cnnn2)cc1`: the inhibition was 52.5% (inactive) and the nuclei count turned out to be 62.3%.

With `COc1ccc(N2CCN(C(=O)CSc3ccccc3)CC2)cc1`, the nuclei count worked out at 108% and the inhibition was -18.6% (inactive).

As to `COC(=O)CCn1nnc(-c2ccc(C)cc2)n1`, the inhibition is -24.9% (inactive) and the nuclei count is 108%.

As to `COc1cccc(NC(=O)c2ccccc2NS(C)(=O)=O)c1`, the nuclei count worked out at 149% and the inhibition was -133% (inactive).

Consider `CN(CC(=O)Nc1cccnc1)S(=O)(=O)c1cc(Cl)ccc1Cl`, for which the inhibition was -44.8% (inactive) and the nuclei count turned out to be 98.2%.

With `CC12CN3CCN(CC(C3)C1(O)CN1CCCCC1)C2` (stereo not given), the inhibition was -66.3% (inactive) and the nuclei count was found to be 121%.

Turning to `CC1CC(C)CN(c2nc3c(c(=O)[nH]c(=O)n3C)n2CCCSc2nc3ccccc3s2)C1` (stereo not given), the inhibition is -83.6% (inactive) and the nuclei count was 107%.

Turning to `O=C(c1cccnc1)N1CCN(C(=O)c2ccccc2F)CC1`, the nuclei count worked out at 114% and the inhibition is -6% (inactive).

For `CCOc1nc(NCCC2=CCCCC2)nc(N2CCOCC2)n1`, the nuclei count was found to be 96.5% and the inhibition is -23.8% (inactive).

For orientation: inhibition means the change of the read-out against control, counted positive when it falls.
